We go through two compounds from the supplement of paper PMC11628255, “Interference of metal ions on the bioluminescent signal of firefly, Renilla, and NanoLuc luciferases in high-throughput screening assays” (Frontiers in Chemistry, 2024).

± gives the standard deviation of the averaged measurements.

The subject of the test is firefly luciferase (FLuc). Nature of the test: residual bioluminescent signal relative to negative control without GSH; higher = less interference (more residual luciferase signal). The following applies: screening conditions buffer. The method, then:
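Selected metal salts at 3-4 concentrations tested on purified FLuc, NLuc or RLuc in screening buffer with 0, 0.2 or 2 mM glutathione added; 10 min enzyme pre-incubation at RT, luminescence 10 min after substrate. Signal normalised to negative control without GSH (% N_VALUE); triplicate wells.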

The mark [1] stands for this setting: metal salt concentration 1 mM, glutathione 0 mM.
Setting [2] is: metal salt concentration 1 mM, glutathione 0.2 mM.
The mark [3] stands for this setting: metal salt concentration 1 mM, glutathione 2 mM.

Consider `[Cl][Fe]([Cl])[Cl]` [iron(III) chloride], for which the residual bioluminescent signal (metal salt concentration 0.0001 mM, glutathione 0 mM) came out at 89.7 ± 5%; the residual bioluminescent signal (metal salt concentration 0.0001 mM, glutathione 0.2 mM) was determined as 66.3 ± 5.5%; the residual bioluminescent signal (metal salt concentration 0.0001 mM, glutathione 2 mM) was 0.338 ± 0.22%; the residual bioluminescent signal (metal salt concentration 0.0047 mM, glutathione 0 mM) was 51.2 ± 3.8%; the residual bioluminescent signal (metal salt concentration 0.0047 mM, glutathione 0.2 mM) was 36.4 ± 2.5%; the residual bioluminescent signal (metal salt concentration 0.0047 mM, glutathione 2 mM) is 0.483 ± 0.17%. Further, the residual bioluminescent signal (metal salt concentration 0.02 mM, glutathione 0 mM) came to 1.11 ± 0.084%; the residual bioluminescent signal (metal salt concentration 0.02 mM, glutathione 0.2 mM) turned out to be 0.87 ± 0.14%; the residual bioluminescent signal (metal salt concentration 0.02 mM, glutathione 2 mM) amounted to 0.725 ± 0.43%; the residual bioluminescent signal under setting [1] worked out at 1.06 ± 0.36%; the residual bioluminescent signal under setting [2] was 0.628 ± 0.47%; the residual bioluminescent signal under setting [3] worked out at 0.29 ± 0.14%.

As for `[Cl][Fe][Cl]` [iron(II) chloride], the residual bioluminescent signal (metal salt concentration 0.2 mM, glutathione 0 mM) was 98.6 ± 7.2%; the residual bioluminescent signal (metal salt concentration 0.2 mM, glutathione 0.2 mM) was 85.2 ± 7.9%; the residual bioluminescent signal (metal salt concentration 0.2 mM, glutathione 2 mM) was found to be 0.483 ± 0.3%; the residual bioluminescent signal (metal salt concentration 0.26 mM, glutathione 0 mM) came to 2.17 ± 0.52%; the residual bioluminescent signal (metal salt concentration 0.26 mM, glutathione 0.2 mM) is 0.87 ± 0.25%; the residual bioluminescent signal (metal salt concentration 0.26 mM, glutathione 2 mM) is 0.387 ± 0.3%. Also, the residual bioluminescent signal is, setting by setting: under setting [1], 0.58 ± 0.29%; under setting [2], 0.556 ± 0.31%; under setting [3], 0.531 ± 0.22%.
